Where “and” joins values, the source holds several entries; their conditions need not be identical. Equal entries are not always repeated. Results filed as inconclusive are left out. Entries that show only a call come without a potency. More than one record can exist for a structure, and the calls need not agree. Calls of active or inactive are those of the source. Calls follow the shape of the dose curve; as a rule, active = well fitted curve in the direction sought with a large enough effect in the repeat runs; inconclusive = weak or mixed curves; inactive = no such curve, though single readings can be large; an effect the other way counts as inactive or inconclusive.
Columns and labels:
[1] = A CellTox Green Cytotoxicity Assay to monitor cytotoxicity in HepG2 cells - 0 hour (AID 1224882); also: nearly all actives have a fitted effect of over 35% in size; also: potency is read from the fitted curve at half-maximal effect
In short: (§1)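 Cytotoxicity was tracked as dead-cell DNA fluorescence in HepG2 cells treated with test compounds at 37 C; each time-point value comes from one kinetic series spanning 0, 8, 16, 24, 32 and 40 h.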

[2] = A CellTox Green Cytotoxicity Assay to monitor cytotoxicity in HEK293 cells - 8 hour (AID 1224884); also: nearly all actives have a fitted effect of over 35% in size; also: potency is read from the fitted curve at half-maximal effect
In short: (§2)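 Real-time, in one plate: 600 HEK293 cells/well with dead-cell DNA dye, pinned compound after 5 h, 37 C incubation over 40 h; viable cells give no appreciable fluorescence.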

[3] = qHTS RealTime-Glo MT Cell Viability Assay in HepG2 cells - 16 hour (AID 1224885); also: nearly all actives have a fitted effect of over 50% in size; also: potency is read from the fitted curve at half-maximal effect
In short: (§3)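 Luminescence read-out: viable HepG2 cells reduce a prosubstrate to a NanoLuc substrate, giving a signal proportional to live cell number. Reads taken at 0, 8, 16, 24, 32 and 40 h of compound exposure at 37 C.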

[4] = qHTS RealTime-Glo MT Cell Viability Assay in HEK293 cells - 24 hour (AID 1224886); also: nearly all actives have a fitted effect of over 50% in size; also: potency is read from the fitted curve at half-maximal effect
In short: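 Nonlytic real-time viability readout: viable cells convert prosubstrate to NanoLuc substrate, giving luminescence proportional to live cell number. HEK293, 600 cells/well, compound added after 5 h, continuous culture at 37 C.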

[5] = qHTS RealTime-Glo MT Cell Viability Assay in HEK293 cells - 8 hour (AID 1224887); also: nearly all actives have a fitted effect of over 50% in size; also: potency is read from the fitted curve at half-maximal effect
In short: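 Kinetic, non-lysing viability readout. Seed HEK293 (600/well) with reagent, incubate 5 h at 37 C/5% CO2, pin 23 nL compound in DMSO, incubate at 37 C, read luminescence at 0, 8, 16, 24, 32, 40 h.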

[6] = A CellTox Green Cytotoxicity Assay to monitor cytotoxicity in HEK293 cells - 16 hour (AID 1224888); also: nearly all actives have a fitted effect of over 35% in size
In short: as §2

[7] = qHTS RealTime-Glo MT Cell Viability Assay in HepG2 cells - 0 hour (AID 1224889); also: nearly all actives have a fitted effect of over 50% in size; also: potency is read from the fitted curve at half-maximal effect
In short: as §3

[8] = A CellTox Green Cytotoxicity Assay to monitor cytotoxicity in HepG2 cells - 8 hour (AID 1224890); also: nearly all actives have a fitted effect of over 45% in size; also: potency is read from the fitted curve at half-maximal effect
In short: as §1

[9] = qHTS assay to identify small molecule antagonists of the estrogen receptor alpha (ER-alpha) signaling pathway using the BG1 cell line in the presence of 0.1 nM 17-beta-estradiol - cell viability counter screen (AID 1259241); also: nearly all actives have a fitted effect of over 40% in size; also: potency is read from the fitted curve at half-maximal effect
In short: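 Cytotoxicity counter-screen: live-cell protease activity measured by fluorescence (30 min reagent step) in the same wells. Cells were VM7Luc4E2 with endogenous ER-alpha and ERE-driven luciferase, treated 22 hr at 37C alongside 0.1 nM 17beta-estradiol final.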

[10] = A CellTox Green Cytotoxicity Assay to monitor cytotoxicity in HepG2 cells - 32 hour (AID 1224883); also: nearly all actives have a fitted effect of over 50% in size; also: potency is read from the fitted curve at half-maximal effect
In short: as §1

Structure (SMILES)	Potency [1]	Potency [2]	Potency [3]	Potency [4]	Potency [5]	Potency [6]	Potency [7]	Potency [8]	Potency [9]	Potency [10]
CCN1CCCC1=O	inactive	inactive	inactive	inactive	inactive	inactive	inactive	inactive	inactive	
OCCCc1ccccc1	inactive		inactive	inactive	inactive	inactive	inactive	inactive	inactive	inactive
CC(=O)CCC(C)C	inactive and 38.9 µM (active)		inactive	inactive	inactive		inactive	inactive and 43.6 µM (active)	inactive	inactive and 38.9 µM (active)
O=[N+]([O-])c1ccc(O)cc1	inactive		inactive	inactive	inactive	inactive	inactive	inactive	56.6 µM (active)	inactive
COC(=O)C1CCC(C(=O)OC)CC1 (stereo not given)	inactive	inactive	inactive	inactive	inactive	inactive	inactive	inactive	inactive	
CCCCOC(=O)CCCCCCCCC(=O)OCCCC	inactive		inactive	inactive	inactive	inactive	inactive	inactive	inactive	inactive
COc1ccc(C(=O)c2ccccc2)c(O)c1	inactive		inactive	inactive and 12.3 µM (active)	inactive	inactive	inactive	inactive	inactive	inactive
NC(=O)OCC(COC(N)=O)c1ccccc1	inactive		inactive		inactive	inactive	inactive	inactive	inactive	inactive
Nc1ccc(N=Nc2ccccc2)c(N)n1	inactive		inactive	39.1 µM (active) and 24.5 µM (active)		inactive	inactive	inactive	61.4 µM (active) and 30.6 µM (active)	31.1 µM (active) and 17.4 µM (active)
O=C1CCCCCN1	inactive	inactive	inactive	inactive	inactive	inactive	inactive	inactive	inactive	
CCCCCCCCCCCCCC(=O)OC(C)C	inactive		inactive	inactive and 3.47 µM (active)	inactive and 9.77 µM (active)	inactive	inactive	inactive	inactive	inactive
C[C@]12C[C@H](O)[C@H]3[C@@H](CCC4=CC(=O)CC[C@@]43C)[C@@H]1CC[C@@H]2C(=O)CO	inactive	inactive	inactive	inactive	inactive	inactive	9.79 µM (active) and 3.47 µM (active) and 9.52 µM (active)	inactive	inactive	
Nc1cccc(N)c1	inactive	inactive	inactive	inactive	inactive	inactive	inactive	inactive	inactive	
O=C(OCc1ccccc1)c1ccccc1	inactive	inactive	inactive	inactive	inactive	inactive	inactive	inactive	inactive	
COC(=O)c1ccc(O)cc1	inactive					inactive		inactive	inactive	inactive
CN(C)Cc1cc(CN(C)C)c(O)c(CN(C)C)c1	inactive		inactive		inactive	inactive	inactive	inactive	inactive	inactive
CN(C)C=O	inactive	inactive	inactive	inactive	inactive	inactive	inactive	inactive	inactive	
Cc1cccc(Nc2cc(Cl)nc(SCC(=O)O)n2)c1C	inactive		inactive		inactive	inactive	inactive	inactive	inactive	inactive
CC(C)=CCC/C(C)=C/CO	inactive		inactive		inactive	inactive	inactive	inactive	inactive	
CO[C@H]1C=CO[C@@]2(C)Oc3c(C)c(O)c4c(O)c(c(/C=N/N5CCN(C)CC5)c(O)c4c3C2=O)NC(=O)/C(C)=C\C=C[C@H](C)[C@H](O)[C@@H](C)[C@@H](O)[C@@H](C)[C@H](OC(C)=O)[C@@H]1C	inactive		12.4 µM (active)	12.4 µM (active) and 4.42 µM (active) and 21.3 µM (active)	2.77 µM (active) and 988 nM (active) and 10.7 µM (active)	inactive	inactive	inactive	27.4 µM (active) and 19.6 µM (active) and 13.3 µM (active)	
C/C=C/c1ccc(O)c(OC)c1	inactive		inactive		inactive	inactive	inactive	inactive	inactive	
COC(=O)c1ccc(C=O)cc1	inactive		inactive		inactive	inactive	inactive	inactive	inactive	
CCCCCCCCCCCCCCCCCC(=O)OCC(O)CO (stereo not given)	inactive		inactive	inactive	inactive	inactive	inactive	inactive	inactive	
C=CC(=O)NC(C)(C)CS(=O)(=O)O	inactive and 27.5 µM (active)	inactive and 43.6 µM (active)	inactive	inactive	inactive		inactive	inactive and 38.9 µM (active)	inactive	

Structure (SMILES)	Potency [1]	Potency [2]	Potency [3]	Potency [4]	Potency [5]	Potency [6]	Potency [7]	Potency [8]	Potency [9]	Potency [10]
COc1cc2c(c(OC)c1OC)-c1ccc(OC)c(=O)cc1[C@@H](NC(C)=O)CC2	inactive	inactive	inactive	inactive	inactive	inactive	inactive	inactive	inactive	
COc1cc(C=O)ccc1O	inactive		inactive		inactive	inactive	inactive	inactive	inactive	
Cc1cccc(C)c1O	inactive	inactive	inactive		inactive	inactive	inactive	inactive	inactive	
CCCCNC(=O)NS(=O)(=O)c1ccc(N)cc1	inactive		inactive		inactive	inactive	inactive	inactive	inactive	
CC(C)(C)CC(C)(C)c1ccc(O)c(-n2nc3ccccc3n2)c1	inactive		inactive		inactive	inactive	inactive	inactive	inactive	
NC(=O)N1c2ccccc2C=Cc2ccccc21	inactive		inactive		inactive	inactive	inactive	inactive	inactive	
N[C@@H](Cc1c[nH]c2ccccc12)C(=O)O	inactive		inactive	inactive	inactive	inactive	inactive	inactive	inactive	
C[C@]12C=CC(=O)C=C1CC[C@@H]1[C@@H]2C(=O)C[C@@]2(C)[C@H]1CC[C@]2(O)C(=O)CO	inactive	inactive	inactive		inactive	inactive	22 µM (active) and 17.4 µM (active)	inactive	inactive	
C[C@]12CC[C@@H]3c4ccc(O)cc4C[C@@H](CCCCCCCCCS(=O)CCCC(F)(F)C(F)(F)F)[C@H]3[C@@H]1CC[C@@H]2O (stereo not given in full)	inactive		inactive		43.6 µM (active)	inactive	inactive	inactive	inactive	
Oc1cccc(O)c1	inactive		inactive		inactive	inactive	inactive	inactive	inactive	
NC(=O)NO	inactive	inactive	inactive		inactive	inactive	inactive	inactive	inactive	
CCCCCCCC(=O)OCC(O)CO (stereo not given)	inactive and 26.8 µM (active)	inactive	inactive		inactive	inactive	inactive	inactive	inactive	
CC1(C)O[C@@H]2[C@@H](CO[C@@]3(COS(N)(=O)=O)OC(C)(C)O[C@@H]23)O1	inactive		inactive		inactive	inactive	inactive	inactive	inactive	
CC(=O)OC/C=C(C)/C=C/C=C(C)/C=C/C1=C(C)CCCC1(C)C	inactive		inactive	inactive	inactive	inactive	inactive	inactive	inactive	
C=C(C)OC(C)=O	inactive	inactive	inactive		inactive	inactive	inactive	inactive	inactive	
O=C(O)CCCCC1CCSS1 (stereo not given)	inactive		inactive	inactive	inactive	inactive	inactive	inactive	inactive	
Cc1c(N(C)C)c(=O)n(-c2ccccc2)n1C	inactive	inactive	inactive	inactive	inactive	inactive	inactive	inactive	inactive	
COCCOCCOC	inactive	inactive	inactive	inactive	inactive	inactive	inactive	inactive	inactive	
O=c1cc[nH]c(=O)[nH]1	inactive	inactive	inactive		inactive	inactive	inactive	inactive	inactive	
COc1cc(O)c(C(=O)c2ccccc2)cc1S(=O)(=O)O	inactive	inactive	inactive	inactive	inactive	inactive	inactive	inactive	inactive	
OC[C@@H](O)[C@@H](O)[C@H](O)[C@H](O)CO	inactive		inactive	inactive	inactive	inactive	inactive	inactive	inactive	
CCOC(=O)C(C)(C)Oc1ccc(Cl)cc1	inactive		inactive		inactive	inactive	inactive	inactive	inactive	
CC1=NN(c2ccccc2)C(=O)C1	inactive		inactive	inactive	inactive	inactive	inactive	inactive	inactive	
C[C@]12CC[C@@H]3c4ccc(O)cc4CC[C@H]3[C@@H]1CCC2=O	inactive		inactive		inactive	inactive	inactive	inactive	inactive	

From PubChem BioAssay (Tox21)
